# Experimental data reported in publication PMC5540273 (PLoS ONE, 2017).
# Columns and labels:
# Details in all cases: concentration: 1 μM, replicates: in singlicate; n = 1
# [1] = test system: ERBB2
# [2] = test system: ERBB3
# [3] = test system: ERBB4
# [4] = test system: T1, ERK1
# T1 construct: gene MAPK3
# [5] = test system: T2, ERK2
# T2 construct: gene MAPK1
# [6] = test system: T3, ERK3
# T3 construct: gene MAPK6
# [7] = test system: T4, ERK4
# T4 construct: gene MAPK4
# [8] = test system: T5, ERK5
# T5 construct: gene MAPK7
# [9] = test system: T6, ERK8
# T6 construct: gene MAPK15
# [10] = test system: ERN1
# [11] = test system: T7, FAK
# T7 construct: gene PTK2
# [12] = test system: FER
# [13] = test system: FES
# [14] = test system: FGFR1
# [15] = test system: FGFR2
# [16] = test system: FGFR3
# [17] = test system: FGFR4
# [18] = test system: FGR
# [19] = test system: FLT1
# [20] = test system: FLT3-autoinhibited
# 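Also: KINOMEscan kinase panel screen.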
SMILES,%Inh [1] [%],%Inh [2] [%],%Inh [3] [%],%Inh [4] [%],%Inh [5] [%],%Inh [6] [%],%Inh [7] [%],%Inh [8] [%],%Inh [9] [%],%Inh [10] [%],%Inh [11] [%],%Inh [12] [%],%Inh [13] [%],%Inh [14] [%],%Inh [15] [%],%Inh [16] [%],%Inh [17] [%],%Inh [18] [%],%Inh [19] [%],%Inh [20] [%]
CCn1c(-c2cccnc2O)nc2cnccc21 [SB-736715],9,0,25,0,0,0,0,0,0,0,0,0,0,0,0,0,0,0,0,0
COc1cc2nccc(Nc3ccc(NC(=O)c4ccc(C)cc4)c(O)c3)c2cc1OC.Cl [GW440132],14,0,9,0,2,13,3,0,1,29,0,45,5,22,22,2,6,37,30,0
Cc1cc(NCC(c2ccccc2)c2ccccc2)nc(NCc2ccc(C(F)(F)F)cc2)n1 [GW497681],21,1,27,0,0,0,5,0,0,0,0,0,0,0,0,20,1,20,11,0
Cc1csc(-c2nc(Nc3ccncc3)c3ccccc3n2)n1 [GW869640],36,40,0,13,17,4,0,0,32,27,3,7,10,17,6,6,16,7,19,26
COc1cc2ncnc(Nc3ccc4nc(-c5ccccc5)[nH]c4c3)c2cc1OC.Cl [GW282450],23,0,33,0,0,0,0,0,0,4,0,42,6,10,0,0,14,14,38,0
Cc1cccc(-c2nc(Nc3ccc4[nH]ncc4c3)c3ccccc3n2)n1 [GW857175],0,18,0,0,4,0,9,3,21,35,0,11,0,5,0,0,0,0,12,32
O=C(Nc1n[nH]c2cc(-c3cccc(F)c3F)ccc12)C1CC1 [SB-733894],0,0,27,0,0,0,0,11,28,5,3,0,53,0,0,0,0,61,0,12
O=S(=O)(c1ccc(-c2ccnc3[nH]ccc23)cc1)N1CCCC1 [GSK846226],0,0,0,0,0,11,30,0,0,35,0,12,0,0,0,12,2,16,22,8
Cc1cccc(-c2nc(C)cc(Nc3ccncc3)n2)n1 [GSK257997],28,0,30,0,0,19,100,0,0,4,0,42,0,7,14,16,0,8,32,0
Cn1ccc2ncnc(Oc3cccc(C(=O)Nc4ccccc4)c3)c21,18,18,0,0,21,0,4,5,6,29,5,8,4,0,0,0,6,5,54,15
